In the supplement of paper PMC4022240:
± gives the standard deviation.

How the values were obtained:
Test in all cases: peptide microarray binding signal (635 nm), min-max normalized on array (fraction of array maximum); higher = stronger binding
Conditions in all cases: peptide region: H3 1-13
[1] = molecular target: T1, HaloTag-ATRX ADD domain (163-292)
T1 chain: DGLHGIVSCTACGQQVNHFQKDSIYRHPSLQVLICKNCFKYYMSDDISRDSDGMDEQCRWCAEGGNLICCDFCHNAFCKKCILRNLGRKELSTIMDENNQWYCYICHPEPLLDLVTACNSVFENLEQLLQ
Experimental: (§1)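 Histone 13-mer peptides were synthesized as cellulose conjugates with a C-terminal 20-atom PEG linker and printed in triplicate on nitrocellulose. The sequence given is the unmodified backbone; PTMs (Kme1/2/3, Kac, Sph/Tph, Rme/Rme2a/Rme2s, Rcit) are listed in the label and the 'peptide modifications' condition. Slides were probed at 4 °C for 1 h with biotin-labelled (HQ)5-HaloTag reader fusions (ATRX-ADD, ING2-PHD) then streptavidin-Alexa647, or with rabbit histone antibodies then anti-rabbit Alexa647. The mean 635 nm signal of the triplicate spots was scaled 0-1 between the lowest and highest values on each array.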

[2] = molecular target: HaloTag-ING2 PHD (mouse Ing2 200-280)
Experimental: as §1

[3] = molecular target: anti-H3K4me3 antibody ab8580
Experimental: as §1

[4] = molecular target: anti-H3K9me3 antibody ab8898
Experimental: as §1

[5] = peptide modifications: H3R2me2a H3K4ac, binder concentration: 1:2,000 dilution
[6] = peptide modifications: H3R2me2a H3K4ac, binder concentration: 1:10,000 dilution
[7] = peptide modifications: H3R2me1 H3K4me2, binder concentration: 1:2,000 dilution
[8] = peptide modifications: H3R2me1 H3K4me2, binder concentration: 1:10,000 dilution
[9] = peptide modifications: H3R2me1 H3K9me1, binder concentration: 1:2,000 dilution
[10] = peptide modifications: H3R2me1 H3K9me1, binder concentration: 1:10,000 dilution
[11] = peptide modifications: H3R2me2a H3K4me2, binder concentration: 1:2,000 dilution
[12] = peptide modifications: H3R2me2a H3K4me2, binder concentration: 1:10,000 dilution
[13] = peptide modifications: H3R2cit H3T6ph, binder concentration: 1:2,000 dilution
[14] = peptide modifications: H3R2cit H3T6ph, binder concentration: 1:10,000 dilution
[15] = peptide modifications: H3R2me1, binder concentration: 1:2,000 dilution
[16] = peptide modifications: H3R2me1, binder concentration: 1:10,000 dilution
[17] = peptide modifications: H3R2me1 H3T6ph, binder concentration: 1:2,000 dilution
[18] = peptide modifications: H3R2me1 H3T6ph, binder concentration: 1:10,000 dilution
[19] = peptide modifications: H3R2cit, binder concentration: 1:2,000 dilution
[20] = peptide modifications: H3R2cit, binder concentration: 1:10,000 dilution
[21] = peptide modifications: H3R2me1 H3K4me3, binder concentration: 1:2,000 dilution
[22] = peptide modifications: H3R2me1 H3K4me3, binder concentration: 1:10,000 dilution
[23] = peptide modifications: H3R2cit H3K9me3, binder concentration: 1:2,000 dilution
[24] = peptide modifications: H3R2cit H3K9me3, binder concentration: 1:10,000 dilution

Binder: ARTKQTARKSTGG [H3 1-13 A Rme2a T Kac Q T A R K S T G G]
- peptide microarray binding signal ([1]; peptide modifications: H3R2me2a H3K4ac, binder concentration: 50 nM): 0.0125 ± 0.00079
- peptide microarray binding signal ([1]; peptide modifications: H3R2me2a H3K4ac, binder concentration: 500 nM): 0.0335 ± 0.0053
- peptide microarray binding signal ([2]; peptide modifications: H3R2me2a H3K4ac, binder concentration: 10 nM): 0.0118 ± 0.0039
- peptide microarray binding signal ([2]; peptide modifications: H3R2me2a H3K4ac, binder concentration: 100 nM): 0.0337 ± 0.0021
- peptide microarray binding signal [3, 5]: 0.00455 ± 0.00093
- peptide microarray binding signal [3, 6]: 0.00639 ± 0.00058
- peptide microarray binding signal [4, 5]: 0.0124 ± 0.0014
- peptide microarray binding signal [4, 6]: 0.0053 ± 0.00063

Binder: ARTKQTARKSTGG [H3 1-13 A Rme T Kme2 Q T A R K S T G G]
- peptide microarray binding signal ([1]; peptide modifications: H3R2me1 H3K4me2, binder concentration: 50 nM): 0.00715 ± 0.0002
- peptide microarray binding signal ([1]; peptide modifications: H3R2me1 H3K4me2, binder concentration: 500 nM): 0.017 ± 0.0047
- peptide microarray binding signal ([2]; peptide modifications: H3R2me1 H3K4me2, binder concentration: 10 nM): 0.219 ± 0.059
- peptide microarray binding signal ([2]; peptide modifications: H3R2me1 H3K4me2, binder concentration: 100 nM): 0.175 ± 0.047
- peptide microarray binding signal [3, 7]: 0.269 ± 0.14
- peptide microarray binding signal [3, 8]: 0.0639 ± 0.0072
- peptide microarray binding signal [4, 7]: 0.00439 ± 0.0014
- peptide microarray binding signal [4, 8]: 0.00392 ± 0.00093

Binder: ARTKQTARKSTGG [H3 1-13 A Rme T K Q T A R Kme1 S T G G]
- peptide microarray binding signal ([1]; peptide modifications: H3R2me1 H3K9me1, binder concentration: 50 nM): 0.0572 ± 0.0022
- peptide microarray binding signal ([1]; peptide modifications: H3R2me1 H3K9me1, binder concentration: 500 nM): 0.108 ± 0.011
- peptide microarray binding signal ([2]; peptide modifications: H3R2me1 H3K9me1, binder concentration: 10 nM): 0.0402 ± 0.0095
- peptide microarray binding signal ([2]; peptide modifications: H3R2me1 H3K9me1, binder concentration: 100 nM): 0.0772 ± 0.0086
- peptide microarray binding signal [3, 9]: 0.00991 ± 0.0016
- peptide microarray binding signal [3, 10]: 0.008959 ± 8.7e-05
- peptide microarray binding signal [4, 9]: 0.00462 ± 0.00079
- peptide microarray binding signal [4, 10]: 0.0045 ± 0.00015

Binder: ARTKQTARKSTGG [H3 1-13 A Rme2a T Kme2 Q T A R K S T G G]
- peptide microarray binding signal ([1]; peptide modifications: H3R2me2a H3K4me2, binder concentration: 50 nM): 0.00837 ± 0.00013
- peptide microarray binding signal ([1]; peptide modifications: H3R2me2a H3K4me2, binder concentration: 500 nM): 0.0168 ± 0.00084
- peptide microarray binding signal ([2]; peptide modifications: H3R2me2a H3K4me2, binder concentration: 10 nM): 0.0141 ± 0.00071
- peptide microarray binding signal ([2]; peptide modifications: H3R2me2a H3K4me2, binder concentration: 100 nM): 0.0206 ± 0.0044
- peptide microarray binding signal [3, 11]: 0.0754 ± 0.017
- peptide microarray binding signal [3, 12]: 0.0898 ± 0.0086
- peptide microarray binding signal [4, 11]: 0.00464 ± 0.0004
- peptide microarray binding signal [4, 12]: 0.00386 ± 0.00011

Binder: ARTKQTARKSTGG [H3 1-13 A Rcit T K Q Tph A R K S T G G]
- peptide microarray binding signal ([1]; peptide modifications: H3R2cit H3T6ph, binder concentration: 50 nM): 0.00621 ± 0.00039
- peptide microarray binding signal ([1]; peptide modifications: H3R2cit H3T6ph, binder concentration: 500 nM): 0.0199 ± 0.0043
- peptide microarray binding signal ([2]; peptide modifications: H3R2cit H3T6ph, binder concentration: 10 nM): 0.00382 ± 0.00065
- peptide microarray binding signal ([2]; peptide modifications: H3R2cit H3T6ph, binder concentration: 100 nM): 0.0157 ± 0.0039
- peptide microarray binding signal [3, 13]: 0.00345 ± 0.00082
- peptide microarray binding signal [3, 14]: 0.00348 ± 0.00034
- peptide microarray binding signal [4, 13]: 0.00166 ± 0.00026
- peptide microarray binding signal [4, 14]: 0.00173 ± 0.00011

Binder: ARTKQTARKSTGG [H3 1-13 A Rme T K Q T A R K S T G G]
- peptide microarray binding signal ([1]; peptide modifications: H3R2me1, binder concentration: 50 nM): 0.0145 ± 0.00019
- peptide microarray binding signal ([1]; peptide modifications: H3R2me1, binder concentration: 500 nM): 0.0334 ± 0.0026
- peptide microarray binding signal ([2]; peptide modifications: H3R2me1, binder concentration: 10 nM): 0.0175 ± 0.0043
- peptide microarray binding signal ([2]; peptide modifications: H3R2me1, binder concentration: 100 nM): 0.0456 ± 0.0031
- peptide microarray binding signal [3, 15]: 0.000698 ± 1.7e-05
- peptide microarray binding signal [3, 16]: 0.000742
- peptide microarray binding signal [4, 15]: 0.00202 ± 0.0002
- peptide microarray binding signal [4, 16]: 0.000461

Binder: ARTKQTARKSTGG [H3 1-13 A Rme T K Q Tph A R K S T G G]
- peptide microarray binding signal ([1]; peptide modifications: H3R2me1 H3T6ph, binder concentration: 50 nM): 0.00589 ± 0.00086
- peptide microarray binding signal ([1]; peptide modifications: H3R2me1 H3T6ph, binder concentration: 500 nM): 0.00971 ± 0.00097
- peptide microarray binding signal ([2]; peptide modifications: H3R2me1 H3T6ph, binder concentration: 10 nM): 0.00269 ± 4e-05
- peptide microarray binding signal ([2]; peptide modifications: H3R2me1 H3T6ph, binder concentration: 100 nM): 0.0186 ± 0.0023
- peptide microarray binding signal [3, 17]: 0.000774 ± 4.3e-05
- peptide microarray binding signal [3, 18]: 0.000799 ± 2.2e-05
- peptide microarray binding signal [4, 17]: 0.0018 ± 6.1e-05
- peptide microarray binding signal [4, 18]: 0.000634 ± 1.2e-05

Binder: ARTKQTARKSTGG [H3 1-13 A Rcit T K Q T A R K S T G G]
- peptide microarray binding signal ([1]; peptide modifications: H3R2cit, binder concentration: 50 nM): 0.00937 ± 0.00037
- peptide microarray binding signal ([1]; peptide modifications: H3R2cit, binder concentration: 500 nM): 0.0298 ± 0.0055
- peptide microarray binding signal ([2]; peptide modifications: H3R2cit, binder concentration: 10 nM): 0.012 ± 0.0023
- peptide microarray binding signal ([2]; peptide modifications: H3R2cit, binder concentration: 100 nM): 0.0101 ± 0.001
- peptide microarray binding signal [3, 19]: 0.00315 ± 0.00061
- peptide microarray binding signal [3, 20]: 0.00126 ± 0.00016
- peptide microarray binding signal [4, 19]: 0.00101 ± 0.00014
- peptide microarray binding signal [4, 20]: 0.000577 ± 1.6e-05

Binder: ARTKQTARKSTGG [H3 1-13 A Rme T Kme3 Q T A R K S T G G]
- peptide microarray binding signal ([1]; peptide modifications: H3R2me1 H3K4me3, binder concentration: 50 nM): 0.00765 ± 0.00016
- peptide microarray binding signal ([1]; peptide modifications: H3R2me1 H3K4me3, binder concentration: 500 nM): 0.0187 ± 0.00094
- peptide microarray binding signal ([2]; peptide modifications: H3R2me1 H3K4me3, binder concentration: 10 nM): 0.267 ± 0.048
- peptide microarray binding signal ([2]; peptide modifications: H3R2me1 H3K4me3, binder concentration: 100 nM): 0.215 ± 0.13
- peptide microarray binding signal [3, 21]: 0.449 ± 0.19
- peptide microarray binding signal [3, 22]: 0.243 ± 0.053
- peptide microarray binding signal [4, 21]: 0.106 ± 0.018
- peptide microarray binding signal [4, 22]: 0.0312 ± 0.0012

Binder: ARTKQTARKSTGG [H3 1-13 A Rcit T K Q T A R Kme3 S T G G]
- peptide microarray binding signal ([1]; peptide modifications: H3R2cit H3K9me3, binder concentration: 50 nM): 0.435 ± 0.044
- peptide microarray binding signal ([1]; peptide modifications: H3R2cit H3K9me3, binder concentration: 500 nM): 0.525 ± 0.024
- peptide microarray binding signal ([2]; peptide modifications: H3R2cit H3K9me3, binder concentration: 10 nM): 0.0492 ± 0.0064
- peptide microarray binding signal ([2]; peptide modifications: H3R2cit H3K9me3, binder concentration: 100 nM): 0.0792 ± 0.014
- peptide microarray binding signal [3, 23]: 0.137 ± 0.007
- peptide microarray binding signal [3, 24]: 0.0635 ± 0.0071
- peptide microarray binding signal [4, 23]: 0.676 ± 0.04
- peptide microarray binding signal [4, 24]: 0.408 ± 0.044
